Laboratory results taken from PubChem BioAssay AID2315 (National Center for Advancing Translational Sciences (NCATS), 2010).
Hit rate of the full screen: of about 290,000 compounds, about 27,000 (9.3%) were called active. No stated cut-off is given here; in the data, active means inhibition mostly above about 28% (no sharp cut-off); inactive means mostly below about 43%. This excerpt belongs to a sample that is enriched for actives.

Assay: A qHTS for Small Molecule Inhibitors of Shiga Toxin; further: 0% is about no effect
Details: Vero cells, Shiga toxin protein synthesis inhibition reporter; at 38.7 µM, stronger effect = higher value
With `CCc1cccc(CC)c1NC(=S)NCc1ccc2[nH]c(C)cc2c1` the inhibition was -9.97% (inactive). For `Cc1nc2ccccc2nc(C)c1=NOCc1ccc(Cl)cc1Cl`, the inhibition was 112% (active). For `Cc1cccc(S(=O)(=O)N2CN(CC3CCCO3)c3nc4ccccc4nc32)c1` (stereo not drawn), the inhibition was -6.17% (inactive). With `COc1cccc(N(C(=O)C2COc3ccccc3O2)C(C(=O)NC2CCCCC2)c2ccc(O)cc2)c1` (stereo not drawn) the inhibition was -2.98% (inactive). For `Cc1cccc(-n2ncc(Cl)c(Cl)c2=O)c1`, the inhibition was -17.2% (inactive). For `Cc1ccccc1OCC(=O)N(Cc1cccc(F)c1)C1CCS(=O)(=O)C1` (stereo not drawn), the inhibition was 10.7% (inactive). For `COc1ccccc1NC(=O)C1CCCN1S(=O)(=O)c1ccc(Cl)cc1` (stereo not drawn), the inhibition was 23.6% (inactive). For `CC(=O)Nc1ccc(C(=O)/C=C/c2ccc[nH]2)cc1`, the inhibition was 77.1% (active). In the case of `CCC1CCCCN1C(=O)CSc1nc(C)cc(C)n1` (stereo not drawn), the inhibition is reported as -8.51% (inactive). For `CC(C)(C)NS(=O)(=O)c1ccc(NC(=O)C2CCCO2)cc1` (stereo not drawn), the inhibition was -21.4% (inactive). For `O=C(CS(=O)(=O)Cc1ccccc1)NCC1CCCO1` (stereo not drawn), the inhibition was -4.38% (inactive). In the case of `CCn1cc(/C=C(\NC(=O)c2ccc(C)cc2)C(=O)NCCN2CCOCC2)c2ccccc21`, the inhibition is reported as 1.24% (inactive). For `O=C(c1cn2ccccc2n1)N1CCc2c([nH]c3ccccc23)C1c1ccccn1` (stereo not drawn), the inhibition was 13.1% (inactive). For `COc1ccc(-c2cn(-c3ccc(OC)cc3)c(=S)[nH]2)cc1`, the inhibition was 38.6% (inactive). For `CCOc1ccc(NC(=O)Nc2cc(C)ccc2OC)cc1`, the inhibition was 29.4% (active). In the case of `Cc1ccc(-n2c(SCC(=O)NCCC3=CCCCC3)nc3n[nH]c(C)c3c2=N)cc1Cl`, the inhibition is reported as -4.66% (inactive). For `COC(=O)c1cccc(N2C(=O)C3C4C=CC(CC4)C3C2=O)c1` (stereo not drawn), the inhibition was 0.962% (inactive). In the case of `O=C(c1ccco1)N1CCN(C(=S)Nc2cc(F)cc(F)c2)CC1`, the inhibition is reported as 35.8% (inactive). With `CCCc1cc(=O)[nH]c(SCC(=O)N2C(C)CCCC2C)n1` (stereo not drawn) the inhibition was 1.9% (inactive). For `COc1ccc(OCc2cn3c(C)cc(C)nc3n2)cc1`, the inhibition was 48.1% (active). In the case of `CN(CC(=O)Nc1c(Cl)cccc1Cl)C(=O)CNC(=O)C1CCCCC1`, the inhibition is reported as 8.74% (inactive). For `CCOC(=O)c1nc(Nc2ccc(C(=O)OC)cc2)c2ccccc2n1`, the inhibition was 17% (inactive). For `CN(C)c1ccc(C2N(C)C(=O)c3ccccc3N2C)cc1` (stereo not drawn), the inhibition was -12.6% (inactive). In the case of `Cc1ccc2nc(-c3ccc(NC(=O)c4cccnc4)cc3)oc2c1`, the inhibition is reported as 142% (active). With `COc1cc2c(cc1OC)C(/C=C/c1ccco1)=NCC2` the inhibition was -7.71% (inactive). For `COc1ccc(C(=O)NC2CC2)cc1OC1CCN(Cc2cnn(C)c2)CC1`, the inhibition was 14.2% (inactive). For `COc1ccccc1-c1cc(C(=O)N2CCCCC2)no1`, the inhibition was 102% (active). In the case of `N#Cc1cccc(CSc2ncnc(N)n2)c1`, the inhibition is reported as 3.32% (inactive). In the case of `O=C(CSCC(=O)Nc1cccc([N+](=O)[O-])c1)Nc1ccccc1`, the inhibition is reported as 7.24% (inactive). In the case of `CN(Cc1ccccc1Cl)C(=O)C1CCC(=O)N(CCc2cccc(F)c2)C1` (stereo not drawn), the inhibition is reported as 2.46% (inactive). With `Cc1onc(-c2ccccc2)c1C(=O)N1CCN(S(=O)(=O)c2ccccc2C(F)(F)F)CC1` the inhibition was 61.7% (inactive). For `COc1ccc(NS(=O)(=O)c2cc(NC(=O)C3CCCCC3)ccc2N2CCOCC2)cc1`, the inhibition was -4.94% (inactive). In the case of `O=C(Nn1cnc2ccccc2c1=O)c1ccc([N+](=O)[O-])cc1Cl`, the inhibition is reported as -11.9% (inactive). With `CC(=O)N1CCC(C(=O)OCc2ccc(Cl)cc2)(c2ccccc2)CC1` the inhibition was -6.33% (inactive). With `O=[N+]([O-])c1ccc(NC(=S)N2CCN(c3ccccn3)CC2)cc1` the inhibition was -11.7% (inactive). For `COc1ccc2c(Cl)c(C(=O)NCc3ccco3)sc2c1`, the inhibition was 93.2% (active). In the case of `O=C(Nc1cccc(F)c1)c1coc(=O)c(Br)c1`, the inhibition is reported as -10.4% (inactive). In the case of `COc1cc2c(cc1OC)C(C(=O)NCc1ccco1)C1c3ccccc3CCN1C2=O` (stereo not drawn), the inhibition is reported as -23.5% (inactive). With `CCOc1ccc(S(=O)(=O)N2CCN=C2Cc2ccccc2)cc1C` the inhibition was -2.53% (inactive). In the case of `CC(CC(=O)O)C(=O)c1ccc(Cl)c([N+](=O)[O-])c1` (stereo not drawn), the inhibition is reported as -9.51% (inactive). With `CCN(CC)c1ccc2cc(C(N)=O)/c(=N\NC(=O)c3ccncc3)oc2c1` the inhibition was 24.7% (inactive). With `Cc1ccnc2nc(C(=O)Nc3nnc(-c4ccccc4)o3)nn12` the inhibition was 71.9% (active). In the case of `Cc1ccc(C(=O)Cn2cccn2)cc1`, the inhibition is reported as 5.48% (inactive). With `Cc1ccc(/C=C2\SC(=S)N(CCC(=O)Nc3ccc(O)cc3)C2=O)cc1` the inhibition was 0.715% (inactive). With `CC(=O)N1c2ccc(S(=O)(=O)N3CCC(C(=O)NCc4ccc(F)cc4)CC3)cc2CC1C` (stereo not drawn) the inhibition was -3.9% (inactive). With `Cc1ccc(C(=O)NNc2ncnc3ccccc23)cc1` the inhibition was 76.1% (active). For `O=C(NCCCO)c1cc2c([nH]c3ccccc32)c(-c2ccc(F)cc2)n1`, the inhibition was -5.91% (inactive). For `CCNC(=O)CCc1nc(-c2ccc(C)cc2)no1`, the inhibition was 34.3% (inactive). With `CCOC(=O)NC(=O)/C(C#N)=C\c1ccccc1` the inhibition was -2.62% (inactive). In the case of `Cc1[nH]c2c(C(=O)N3CCCC(CCC(=O)NCc4ccccc4F)C3)cccc2c1C` (stereo not drawn), the inhibition is reported as 16.4% (inactive). With `Cc1nn2c(c1-c1ccccc1)N=C(c1ccco1)CC2c1ccccc1` (stereo not drawn) the inhibition was 103% (active). For `COc1ccc(NS(=O)(=O)c2ccc(NC(C)=O)cc2)cc1OC`, the inhibition was -6.59% (inactive). For `C/C(CC(=O)NCc1ccc(Cl)cc1)=N\NC(=O)COc1ccc(C)cc1Br`, the inhibition was 2.05% (inactive). With `c1ccc2c(CSCc3nc4ccccc4[nH]3)cccc2c1` the inhibition was 42.3% (inactive). In the case of `COc1ccc2[nH]c(C(=O)N/N=C/c3cc(OC)c(OC)c(OC)c3)cc2c1`, the inhibition is reported as 8.34% (inactive). For `O=C(O)CCCN1C(=O)c2ccccc2Sc2ncccc21`, the inhibition was -5.85% (inactive). With `O=C(NCC(=O)N(c1ccccc1)C(C(=O)NCC1CCCO1)c1ccccc1)c1cccs1` (stereo not drawn) the inhibition was -3.3% (inactive). For `COc1ccc2oc(=O)c(C(=O)N3CCCC3)cc2c1`, the inhibition was -3.3% (inactive).
